# The supplement of paper PMC8728848
# The entries come from a sample that favours the strongest signals as a whole.
# Legend:
# Test in all cases: glycan array binding signal (z-score within array); higher = stronger binding
# Conditions in all cases: glycan notation: IUPAC condensed, linker removed
# Fuc(a1-2)Gal(b1-4)GlcNAc = target: Fuc(a1-2)Gal(b1-4)GlcNAc
# Outline: (§1)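 Glycan array binding is given as a within-array Z-score, which can be read as non-binding when negative. The arrays, 3228 of them, came from the Consortium for Functional Glycomics database and were retained only where the protein sequence was available. Z-scores were averaged across arrays of the same protein sequence at different concentrations or buffers and across linkers.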
# [1] = target: Fuc(a1-2)Gal(b1-4)[Fuc(a1-3)]GlcNAc(b1-2)Man(a1-3)[Fuc(a1-2)Gal(b1-4)[Fuc(a1-3)]GlcNAc(b1-2)Man(a1-6)]Man(b1-4)GlcNAc(b1-4)GlcNAc
# Outline: as §1
# [2] = target: Fuc(a1-2)Gal(b1-4)[Fuc(a1-3)]GlcNAc(b1-3)Gal(b1-4)[Fuc(a1-3)]GlcNAc
# Outline: as §1
# [3] = target: Fuc(a1-2)[Gal(a1-3)]Gal(b1-3)GlcNAc(b1-2)Man(a1-3)[Fuc(a1-2)[Gal(a1-3)]Gal(b1-3)GlcNAc(b1-2)Man(a1-6)]Man(b1-4)GlcNAc(b1-4)GlcNAc
# Outline: as §1
# [4] = target: Fuc(a1-2)[Gal(a1-4)]Gal(b1-4)GlcNAc
# Outline: as §1
# [5] = target: Fuc(a1-2)[GalNAc(a1-3)]Gal(b1-4)Glc
# Outline: as §1
# [6] = target: Fuc(a1-2)[GalNAc(a1-4)]Gal(b1-4)GlcNAc
# Outline: as §1
# Gal(a1-3)Gal(b1-3)GlcNAc = target: Gal(a1-3)Gal(b1-3)GlcNAc
# Outline: as §1
# Gal(a1-3)GalNAc = target: Gal(a1-3)GalNAc
# Outline: as §1
# [7] = target: Gal(b1-4)GlcNAc(b1-3)Gal(b1-4)GlcNAc(b1-3)Gal(b1-4)GlcNAc
# Outline: as §1
# Gal6S(b1-4)GlcNAc6S = target: Gal6S(b1-4)GlcNAc6S
# Outline: as §1
# GalNAc(a1-3)Gal = target: GalNAc(a1-3)Gal
# Outline: as §1
# GalNAc(b1-3)Gal = target: GalNAc(b1-3)Gal
# Outline: as §1
# [8] = target: GalNAc(b1-3)Gal(a1-4)Gal(b1-4)GlcNAc
# Outline: as §1
# [9] = target: GalNAc(b1-3)Gal(a1-4)Gal(b1-4)GlcNAc(b1-3)Gal(b1-4)Glc
# Outline: as §1
# GalNAc(b1-4)GlcNAc = target: GalNAc(b1-4)GlcNAc
# Outline: as §1
# Glc(a1-6)Glc(a1-6)Glc = target: Glc(a1-6)Glc(a1-6)Glc
# Outline: as §1
# [10] = target: GlcNAc(a1-4)Gal(b1-4)GlcNAc(b1-3)Gal(b1-4)[Fuc(a1-3)]GlcNAc(b1-3)Gal(b1-4)[Fuc(a1-3)]GlcNAc
# Outline: as §1
# [11] = target: GlcNAc(b1-3)Gal(b1-4)GlcNAc(b1-3)Gal(b1-4)GlcNAc
# Outline: as §1
# [12] = target: GlcNAc(b1-3)[GlcNAc(b1-6)]GlcNAc(b1-4)GlcNAc
# Outline: as §1
# [13] = target: GlcNAc(b1-6)Gal(b1-4)GlcNAc
# Outline: as §1
# Man(a1-2)Man(a1-3)Man = target: Man(a1-2)Man(a1-3)Man
# Outline: as §1
# [14] = target: Neu5Ac(a2-3)Gal(b1-3)GalNAc(b1-3)Gal(a1-4)Gal(b1-4)Glc
# Outline: as §1
# Neu5Ac(a2-3)Gal(b1-4)Glc = target: Neu5Ac(a2-3)Gal(b1-4)Glc
# Outline: as §1
# [15] = target: Neu5Ac(a2-3)Gal(b1-4)GlcNAc(b1-2)Man(a1-3)[GlcNAc(b1-2)Man(b1-4)GlcNAc(b1-2)Man(a1-6)]Man(b1-4)GlcNAc(b1-4)GlcNAc
# Outline: as §1
# [16] = target: Neu5Ac(a2-3)Gal(b1-4)GlcNAc(b1-3)Gal(b1-4)[Fuc(a1-3)]GlcNAc
# Outline: as §1
# [17] = target: Neu5Ac(a2-6)Gal(b1-4)GlcNAc(b1-2)Man(a1-3)[GlcNAc(b1-2)Man(a1-6)]Man(b1-4)GlcNAc(b1-4)GlcNAc
# Outline: as §1
# Neu5Ac(a2-8)Neu5Ac = target: Neu5Ac(a2-8)Neu5Ac
# Outline: as §1
# [18] = target: Neu5Ac(b2-6)Gal(b1-4)GlcNAc
# Outline: as §1
# [19] = target: Neu5Gc(a2-3)Gal(b1-4)GlcNAc
# Outline: as §1
binder,measurement,setting,value
"SSA (Sclerotinia sclerotiorum), A7XUK7 (protein) MGFKGVGTYEIVPYQAPSLNLNAWEGKLEPGAVVRTYTRGDKPSDNAKWQVALVAGSGDSAEYLIINVHSGYFLTATKENHIVSTPQISPTDPSARWTIKPATTHQYEVFTINNKVSELGQLTVKDYSTHSGADVLSASAKTADNQKWYFDAK",glycan array binding signal (z-score),Fuc(a1-2)Gal(b1-4)GlcNAc,-0.112
same,glycan array binding signal (z-score),[1],-0.173
same,glycan array binding signal (z-score),[2],-0.407
same,glycan array binding signal (z-score),[3],-0.312
same,glycan array binding signal (z-score),[4],-0.198
same,glycan array binding signal (z-score),[5],-0.1
same,glycan array binding signal (z-score),[6],3.68
same,glycan array binding signal (z-score),Gal(a1-3)Gal(b1-3)GlcNAc,-0.253
same,glycan array binding signal (z-score),Gal(a1-3)GalNAc,0.053
same,glycan array binding signal (z-score),[7],-0.142
same,glycan array binding signal (z-score),Gal6S(b1-4)GlcNAc6S,0.403
same,glycan array binding signal (z-score),GalNAc(a1-3)Gal,6.1
same,glycan array binding signal (z-score),GalNAc(b1-3)Gal,3
same,glycan array binding signal (z-score),[8],4.61
same,glycan array binding signal (z-score),[9],6.97
same,glycan array binding signal (z-score),GalNAc(b1-4)GlcNAc,5.32
same,glycan array binding signal (z-score),Glc(a1-6)Glc(a1-6)Glc,-0.343
same,glycan array binding signal (z-score),[10],0.158
same,glycan array binding signal (z-score),[11],-0.207
same,glycan array binding signal (z-score),[12],-0.467
same,glycan array binding signal (z-score),[13],-0.344
same,glycan array binding signal (z-score),Man(a1-2)Man(a1-3)Man,-0.3
same,glycan array binding signal (z-score),[14],-0.295
same,glycan array binding signal (z-score),Neu5Ac(a2-3)Gal(b1-4)Glc,-0.186
same,glycan array binding signal (z-score),[15],-0.291
same,glycan array binding signal (z-score),[16],-0.158
same,glycan array binding signal (z-score),[17],-0.226
same,glycan array binding signal (z-score),Neu5Ac(a2-8)Neu5Ac,-0.215
same,glycan array binding signal (z-score),[18],-0.415
same,glycan array binding signal (z-score),[19],-0.366
